Test results taken from PubChem BioAssay AID2716 (Broad Institute, 2010).
Out of some 320,000 compounds screened, about 3,300 (1%) were called active. The list comes from a sample in which actives are over-represented; it also holds similar structures and randomly drawn compounds. A number with no mark means an inactive call.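 How the source made its calls: active means every valid replicate shows activation above 250% relative to neutral control wells; inactive means the rest, any valid replicate at or below 250%.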

Experiment: yeast Mot1-301 growth rescue at high temperature, primary screen, SUMOylation pathway inhibitor project, S. cerevisiae, ATP luminescence, 38.5C (AID 2716);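 further: OY570 slx delta 5 strain wells were the positive control but not used for scaling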
Conditions: S. cerevisiae Mot1-301 growth rescue, at 18.8 µM, hits give high values, percent above DMSO median, 100 means doubled
`O=C(CNS(=O)(=O)c1ccccc1)NCC(=O)OCc1ccccc1F` gave a growth rescue of -4.19%.
Compound `Cn1c(=O)c2c(ncn2CCc2ccccc2)n(C)c1=O` has a growth rescue of 43.8%.
Work on `COc1cccc(NC(=O)c2ccc(Cn3cc([N+](=O)[O-])cn3)o2)c1` yielded a growth rescue of -22.4%.
For `CCOc1ccc(C(C(=O)NC2CCCC2)N(C(=O)c2snc(C(N)=O)c2N)C2CCCC2)cc1` (stereo not given), the growth rescue was 922% (active).
Compound `CCC(CC)c1nnc(NC(=O)C2CCN(C(=O)c3ccco3)CC2)s1` has a growth rescue of -12.8%.
In the case of `CC(=O)Nc1ccc(/C(C)=N/NC(=O)CN(c2ccccc2Br)S(C)(=O)=O)cc1`, the growth rescue is reported as -7.93%.
For `CCc1ccc(S(=O)(=O)N/N=C\c2ccc([N+](=O)[O-])o2)cc1`, the growth rescue was -9.87%.
Compound `Cc1ccccc1-c1nc(CS(=O)(=O)CC(=O)N2CCc3ccccc3C2)c(C)o1` has a growth rescue of -11.2%.
`O=C1CCCC2=C1C(c1cccs1)n1nc(SCc3ccccc3)nc1N2` (stereo not given) showed a growth rescue of 10.5%.
Compound `COc1cc(OC)c(C(=O)NCc2ccc3c(c2)OCO3)cc1OC` has a growth rescue of 1.21%.
For `Cc1onc(-c2ccccc2Cl)c1C(=O)OCc1nnc(-c2ccccc2)o1`, the growth rescue was 0.31%.
Compound `COC(=O)c1c(-c2cccs2)csc1NC(=O)CSc1ncnc2sc(C)c(C)c12` has a growth rescue of -4.24%.
With `COc1ccc(/C=C(\C#N)C(=O)NCCCn2ccnc2)cc1` the growth rescue was 429% (active).
Compound `COc1ccc(CNCCCO)cc1OC` has a growth rescue of -14.2%.
With `O=C(CSCc1cccs1)N1CCCC1` the growth rescue was -5.87%.
With `COc1cc(OC)cc(C(=O)NCCCn2ccnc2)c1` the growth rescue was 0.871%.
`[O-][n+]1ccc(OCc2ccccc2)cc1` gave a growth rescue of -10%.
With `O=S(=O)(NCC1OCCc2ccccc21)c1ccccc1` (stereo not given) the growth rescue was -12.3%.
For `CCCC1(C(=O)OCC)NC(c2ccc(N(C)C)cc2)C2C(=O)N(c3ccc4c(c3)OCCO4)C(=O)C21` (stereo not given), the growth rescue was -0.477%.
Compound `NS(=O)(=O)c1cc2c(cc1Cl)NC(C(Cl)Cl)NS2(=O)=O` (stereo not given) has a growth rescue of -7.27%.
For `O=C(c1cccc(F)c1)N1CCC(O)(c2cccnc2)CC1`, the growth rescue was 16%.
`O=C(Cn1ccc2cc(S(=O)(=O)N3CCCC3)ccc21)NCc1ccccc1` showed a growth rescue of -15.1%.
For `CCC1(CC)NC(=O)N(CC(=O)OCC(=O)Nc2ccc(C(F)(F)F)cc2)C1=O`, the growth rescue was 154%.
`O=C(CCCCCN1C(=O)c2cccc3cccc(c23)C1=O)NCc1ccco1` showed a growth rescue of -8.72%.
For `CN(CC(=O)NCc1cccnc1)S(=O)(=O)c1cc(Cl)ccc1Cl`, the growth rescue was 249%.
For `O=S1(=O)CC/C(=N\Nc2ccc(F)cc2)c2ccsc21`, the growth rescue was 423% (active).
Work on `O=C(c1ccc(F)cc1)c1c[nH]c(C(=O)NCc2cccnc2)c1` yielded a growth rescue of -16%.
With `Fc1ccc2cnc(-c3ccccc3)cc2c1` the growth rescue was 110%.
With `C=CCC(NCCCO)c1cccc(OC)c1OC` (stereo not given) the growth rescue was 1100% (active).
`O=C(Nc1ccccn1)C1CCN(S(=O)(=O)c2ccc3c(c2)OCCO3)CC1` gave a growth rescue of -4.76%.
Work on `CCCn1nc(C(=O)NNC(=O)CCOc2ccccc2OCC)c2ccccc2c1=O` yielded a growth rescue of 2.71%.
Work on `O=C(O)CSC(NC(=O)c1cccnc1)(C(F)(F)F)C(F)(F)F` yielded a growth rescue of -13.2%.
In the case of `Cc1ccc(CNC(=O)C(=O)c2cn(CC(=O)N3CCOCC3)c3ccccc23)cc1`, the growth rescue is reported as 279%.
In the case of `CCCc1cc(=S)n2c([nH]c3ccccc32)c1C#N`, the growth rescue is reported as 490% (active).
For `O=C(NCCN1CCOCC1)c1cccc(S(=O)(=O)Nc2ccc(F)cc2)c1`, the growth rescue was 18.1%.
In the case of `Cc1ccc(C)c(S(=O)(=O)n2cnc3ccccc32)c1`, the growth rescue is reported as 439% (active).
With `CCC/C=C(\CCC)C(NC(=O)Cc1ccccc1)c1ccc(C(=O)OC)cc1` (stereo not given) the growth rescue was -14.4%.
In the case of `CC1C(=O)N2CCCc3cc(S(=O)(=O)NCc4ccc(F)cc4)cc1c32` (stereo not given), the growth rescue is reported as -4.02%.
`CC1CCN(C(=S)NC2CC3CCC2C3)CC1` (stereo not given) gave a growth rescue of 8.2%.
`O=C(CSc1nc2[nH]c(=O)[nH]c(=O)c2s1)Nc1cccc(F)c1` gave a growth rescue of -17.9%.
Compound `Cc1ccc(S(=O)(=O)CCC(=O)OCc2ccccc2)cc1` has a growth rescue of -4.25%.
In the case of `COc1ccccc1CNC(=O)[C@@H]1CCCN1C(=O)[C@@H]1Cc2ccccc2CN1C(=O)OC(C)(C)C`, the growth rescue is reported as -1.52%.
With `COc1ccc(N2CC(C(=O)NCCS(=O)(=O)N3CCN(c4ccccc4)CC3)CC2=O)cc1` (stereo not given) the growth rescue was 3.93%.
Work on `O=C(Nc1ccccc1)Nc1ccc(C(F)(F)F)cn1` yielded a growth rescue of -19.3%.
In the case of `CCOc1ccc(-c2cn(S(=O)(=O)c3cccc4nsnc34)nc2N)cc1`, the growth rescue is reported as 8.29%.
For `CCN1CCN(C(C(=O)NC2CCCC2)c2cc3c(cc2[N+](=O)[O-])OCO3)CC1` (stereo not given), the growth rescue was -4.81%.
Work on `CC(C)c1cc(C(=O)O)n[nH]1` yielded a growth rescue of -2.94%.
For `CCc1c(C)nc(N2CCN(Cc3ccccc3)CC2)[nH]c1=O`, the growth rescue was 1390% (active).
`CC(CNc1ccc([N+](=O)[O-])c2cccnc12)Nc1c([N+](=O)[O-])cc(C(F)(F)F)cc1[N+](=O)[O-]` (stereo not given) showed a growth rescue of 469%.
`Nc1c(N(CCCO)C(=O)C2CCCC2)c(=O)[nH]c(=O)n1Cc1ccccc1` showed a growth rescue of 103%.
For `CC1CC(C)CN(c2ccc(S(=O)(=O)N3CCOCC3)cc2)C1` (stereo not given), the growth rescue was 18.2%.
With `Cc1nccn1CCC1CCCCN1C(=O)CCc1nnc(-c2ccsc2)o1` (stereo not given) the growth rescue was -11.6%.
In the case of `COc1ccccc1OC(C)C(=O)Nc1ccc(S(=O)(=O)Nc2nccs2)cc1` (stereo not given), the growth rescue is reported as 7.27%.
For `CCC(CC)C(=O)Nc1ccc(S(=O)(=O)Nc2nccs2)cc1`, the growth rescue was 441% (active).
With `COc1ccc(CNS(=O)(=O)c2ccc(NC(=O)N3CCCCC3)cc2)cc1` the growth rescue was 1.4%.
With `COc1cccc(-c2nn(-c3ccccc3)cc2/C=C(\C#N)C(=O)NCCCn2ccnc2)c1` the growth rescue was -1.32%.
`COc1ccc(/C=C(/CC(=O)Nc2ccc(C)cc2)c2nc3ccccc3s2)cc1` gave a growth rescue of 7.28%.
In the case of `NS(=O)(=O)c1ccc(CNC(=S)NC(=O)c2ccco2)cc1`, the growth rescue is reported as -10.3%.
`CC1CCCCN1C(=O)Cn1c(=O)oc2cc(S(=O)(=O)N3CCCCC3)ccc21` (stereo not given) showed a growth rescue of 12%.
For `Cc1nnc(NC(=O)Cn2c(=O)sc3ccccc32)s1`, the growth rescue was 0.0426%.
`CC(C)Oc1ccc(Oc2ccc(C(F)(F)F)cn2)cc1` showed a growth rescue of 21.9%.
`COc1ccc(-c2c(C#Cc3ccsc3)c3cc(-c4ccc(CN5CCOCC5)cc4)ccc3n2C)cc1` gave a growth rescue of -20.4%.
For `COc1cc(CO)ccc1OCC(=O)Nc1cccc2ccccc12`, the growth rescue was 314% (active).
In the case of `COC(=O)c1sccc1NC(=O)CC1C(=O)NCCN1C(=O)Nc1ccc(F)cc1F` (stereo not given), the growth rescue is reported as 848% (active).
In the case of `O=C(O)Cc1ccc(-c2ccccc2)cc1`, the growth rescue is reported as 403% (active).
`COc1ccc(S(=O)(=O)N2CCOC2CNC(=O)C(=O)NCc2ccncc2)cc1OC` (stereo not given) gave a growth rescue of -3.43%.
In the case of `COc1ccc(-c2cn(-c3ccc(C)cc3)c(=O)n2CC(=O)Nc2ccc(OC)c(OC)c2)cc1`, the growth rescue is reported as 737% (active).
Compound `CCCc1cc(=O)oc2c(C)c(OCC(=O)N3CCC(C(=O)O)CC3)ccc12` has a growth rescue of 10.4%.
`O=C(COC(=O)c1ccccc1O)NCc1ccco1` showed a growth rescue of 0.0433%.
`O=C(O)CCCCCCCCCC[n+]1ccccc1` showed a growth rescue of 17.1%.
In the case of `Cc1csc(NC(=S)Nc2cccc(Cl)c2)n1`, the growth rescue is reported as 817% (active).
Work on `CCOC(=O)C1=C(C)NC(C)=C(C(=O)OCC)C1C1=COCCO1` yielded a growth rescue of -16.1%.
For `O=C(NCc1ccccc1Cl)C(=O)NCC1CCCN1S(=O)(=O)c1cccs1` (stereo not given), the growth rescue was 454% (active).
With `C#CCOCCOCCOCCNc1nc(N2CCN(C(=O)[C@H](CCC(=O)O)n3cc(CN)nn3)CC2)nc(N2CCN(C(=O)[C@H](CCC(=O)O)n3cc(CN)nn3)CC2)n1` the growth rescue was -22.6%.
With `CCc1cc2c(=O)c(-c3ccc(F)cc3)c(C(F)(F)F)oc2cc1OCC(=O)O` the growth rescue was 807% (active).
For `CC1CCCCN1CCCNc1ccc(C(CC(N)=O)NC(=O)c2ccccc2)cc1[N+](=O)[O-]` (stereo not given), the growth rescue was -18.3%.
In the case of `CCCNC(=O)CCn1cc(-c2ccc(OC)cc2)nc1CCN`, the growth rescue is reported as -5.76%.
In the case of `CCCCNC(=O)CSc1nc2n[nH]c(C)c2c(=N)n1-c1cccc(Cl)c1C`, the growth rescue is reported as -7.38%.
In the case of `N#C/C(=C(\O)CCl)c1nnc2n1CCCCC2`, the growth rescue is reported as 10%.
In the case of `Cc1onc(-c2ccccc2Cl)c1C(=O)OCC(=O)c1ccccc1`, the growth rescue is reported as -4.82%.
With `O=C(c1cccnc1)N1CCN(S(=O)(=O)c2cccs2)CC1` the growth rescue was -2.05%.
In the case of `O=C(NCC#CCSc1nnc(-c2cccc3ccccc23)o1)c1cccs1`, the growth rescue is reported as -7.8%.
`Cc1ccc(NC(=O)CCNC(=O)c2ccc([N+](=O)[O-])cc2)cc1S(=O)(=O)N1CCOCC1` showed a growth rescue of -3.52%.
`Cc1ccc(S(=O)(=O)N(C)C)cc1NC(=O)COC(=O)/C=C/c1cccs1` gave a growth rescue of -3.27%.
With `Cc1ccc(O)c(CNc2nc3ccccc3n2C)c1` the growth rescue was 913% (active).
For `O=C(CN1C(=O)NC2(CCCC2)C1=O)Nc1ccc(F)c(F)c1F`, the growth rescue was -3.83%.
With `Cc1ccc(-c2cn3cc(C)ccc3n2)cc1` the growth rescue was 297% (active).
In the case of `Cn1c(NC(=O)c2ccccc2)nc2ccccc21`, the growth rescue is reported as 4%.
With `COc1ccc(C)cc1NC(=O)C(Sc1ccccc1)c1ccccc1` (stereo not given) the growth rescue was -9.29%.
In the case of `Cc1cccc(C)c1NC(=O)C(c1ccccc1)N1CC(=O)Nc2ccccc21` (stereo not given), the growth rescue is reported as 8.11%.
For `O=C(Nc1nccs1)C1CCN(S(=O)(=O)c2ccc(Cl)c(C(F)(F)F)c2)CC1`, the growth rescue was 639% (active).
With `COc1ccccc1CSc1ncc(-c2ccc([N+](=O)[O-])cc2)[nH]1` the growth rescue was 1260% (active).
In the case of `Cc1ccc(C)c(S(=O)(=O)N2CCN(c3ncnc4sccc34)CC2)c1`, the growth rescue is reported as -2.33%.
Work on `COc1cccc(/C=N\Nc2nncc(-c3ccccc3)n2)c1` yielded a growth rescue of -1.53%.
For `COc1ccc(OCc2cn3c(C)cc(C)nc3n2)cc1`, the growth rescue was 1.72%.
